Rows were chosen to be rich in hits. Some 6.1% of all compounds tested hit in one or more screens of this group.
D3 antag = antagonists of human D3 dopamine receptor; P35462; D3R cells, DiscoveRx beta-arrestin luminescence, antagonist mode; active compounds read low; max response, negative = inhibition, %; 2.5% of 360,000 active; AID 652054; in the data active = max response below about -50%; inconclusive = no clear call, values can overlap the other calls; also: % is scaled to controls: 0 for no effect and ±100 for the full control effect
Target sequence (P35462 whole entry, looked up): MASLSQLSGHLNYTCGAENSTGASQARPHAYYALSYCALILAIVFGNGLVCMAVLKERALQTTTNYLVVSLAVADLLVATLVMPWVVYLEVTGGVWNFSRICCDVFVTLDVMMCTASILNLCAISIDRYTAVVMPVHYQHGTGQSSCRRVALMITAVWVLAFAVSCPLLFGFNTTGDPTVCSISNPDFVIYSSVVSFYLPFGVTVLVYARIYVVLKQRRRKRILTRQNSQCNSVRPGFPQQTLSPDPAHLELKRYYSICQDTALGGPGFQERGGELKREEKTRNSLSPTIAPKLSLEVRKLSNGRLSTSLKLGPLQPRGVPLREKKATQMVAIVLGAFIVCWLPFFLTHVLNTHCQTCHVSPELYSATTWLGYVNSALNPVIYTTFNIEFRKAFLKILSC
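Cells expressing the human receptor were seeded at 1500 cells/well, incubated overnight at 37 degrees C in 5% CO2, then exposed to library compounds with dopamine controls for 90 minutes at 37 degrees C before luminescent detection.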
D1 agonist = human D1 receptor agonism; P21728; HEK293 T-REx D1 cells, calcium flux, agonist mode; activation, % at 2 µM; 1% of 360,000 active; AID 504660; in the data active = activation above about 30%; also: 0% is about no effect
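Agonism was scored from calcium flux recorded over 180 s (1 read/s) after pintool compound addition, following a 10-cycle baseline. Cells were inducible force-coupled HEK293 TREx D1, plated overnight at 30 C and loaded with no-wash calcium dye.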
D3 ag = D3 dopamine receptor (human) agonism | P35462 | D3R DiscoveRx beta-arrestin cells, luminescence, 90 min | max activation, % | 0.58% of 410,000 active; in the data active = max activation above about 30%; also: 0% is about no effect
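Cells at 1500/well, incubated overnight, then treated with pinned compounds (dopamine as control) for 90 min at 37 degrees C. DiscoveRx reagent added for 30 - 60 minutes at room temperature; luminescence read.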
D1 antag = antagonists of human D1 dopamine receptor; P21728; HEK293 TREx D1 cells, calcium flux, dopamine EC80; active compounds read low; activity change, negative = inhibition, % at 10 µM; 3.2% of 360,000 active; in the data active = activity change below about -30%; also: % is scaled to controls: 0 for no effect and ±100 for the full control effect
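Kinetic fluorescence of a calcium dye serves as the read-out. D1-expressing Hek293 Trex cells, induced overnight at 30 C, are exposed to compound for 180 s before an EC80 dopamine addition, then read 180 s further.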
D1 potentiator = human D1 dopamine receptor positive modulation; HEK293 TREx D1 cells, calcium flux, dopamine EC20 potentiation; potentiation, % at 10 µM; 0.036% of 360,000 active; AID 504651; in the data active = potentiation above about 30%; also: 0% is about no effect
The depositor's hits bear a star; ! = not confirmed by another sample.

Screening COc1cccc(OC(=O)c2cc3ccccc3oc2=O)c1 returned D3 antag -2, D1 agonist 5, D3 ag -6, D1 antag -30* and D1 potentiator -2.
For O=C(c1[nH]c(C(F)(F)F)nc1-c1ccccc1)N1CCN(c2cccc(C(F)(F)F)n2)CC1 the results were D3 antag -55* and D3 ag -6.
C/C(=N/Nc1ccc([N+](=O)[O-])cc1)c1c[nH]c2ccccc12 was read as D3 antag 1, D1 agonist 83*, D3 ag -7, D1 antag -33* and D1 potentiator -8.
COc1cc(/C=N/Nc2nn3cnnc3c3ccccc23)ccc1O was read as D3 antag -29, D1 agonist 0, D3 ag -4, D1 antag -8 and D1 potentiator -6.
Screening CCOC(=O)c1c(CN2CCN(C)CC2)n(C)c2cc(Br)c(OC)cc12 returned D3 antag inconclusive, D1 agonist 5, D3 ag -58, D1 antag -10 and D1 potentiator 8.
Screening O=C(NC1CCCC1)c1ccc2c(=O)n(Cc3ccccc3)c(SCc3ccccc3F)nc2c1 returned D1 agonist 3, D3 ag -9, D1 antag 9 and D1 potentiator -3.
`COc1cc(OC)nc(Nc2nc(C(N)COCc3ccccc3)cs2)n1` (configuration not stated) gave D3 antag -74* and D3 ag -6.
CCOc1ccc(S(=O)(=O)n2cnc(C)c2)cc1 was read as D3 antag 3, D1 agonist 7, D3 ag 1, D1 antag -44* and D1 potentiator -6.
COc1cccc(Nc2nc3ccccc3nc2NS(=O)(=O)c2cccs2)c1 was read as D3 antag -23, D1 agonist 16, D3 ag -6, D1 antag -32* and D1 potentiator -6.
For CCCCOc1ccc(C(=O)Nc2ccc(CN3CCOCC3)cc2)cc1 the results were D3 antag 4, D1 agonist 19, D3 ag -6, D1 antag -36* and D1 potentiator -7.
Screening Cc1noc(C)c1S(=O)(=O)Nc1ccc(C(=O)N2CCN(c3ccc(Cl)cc3)CC2)cc1 returned D3 antag 27, D1 agonist 20, D3 ag 4, D1 antag -36* and D1 potentiator -7.
`CN1CCc2c(sc3c2c(=O)n(-c2ccc(Cl)cc2)c2nncn32)C1` gave D3 antag -25, D1 agonist 0, D3 ag 1, D1 antag -60* and D1 potentiator -7.
For COc1cc(/C=C/C(=O)c2ccc(NS(=O)(=O)c3ccc(C)cc3)cc2)cc(OC)c1O the results were D3 antag -18, D1 agonist 7, D3 ag -7, D1 antag -8 and D1 potentiator 1.
O=S(=O)(c1ccc(F)cc1)N1CCN(C(=S)NCc2ccccc2)CC1 was read as D3 antag 12, D1 agonist 4, D3 ag -19, D1 antag -31* and D1 potentiator -4.
`O=C(COc1ccc(F)cc1)Nc1ccccc1C(=O)OCc1cc(=O)n2ccsc2n1` gave D1 agonist -2, D3 ag -7, D1 antag -11 and D1 potentiator -1.
`COc1ccc(NC(=O)CSc2oc(-c3cccs3)nc2S(=O)(=O)c2ccc(C)cc2)c(OC)c1` gave D1 agonist 1, D3 ag 8, D1 antag 11 and D1 potentiator 0.
Screening CCc1cccc(NC(=O)c2nc(-c3ccncc3)no2)c1 returned D1 agonist 4, D3 ag -7, D1 antag -2 and D1 potentiator -3.
CCC[C@@H](CN1CCC[C@H]1CN1C(N)=NC[C@@H]1Cc1ccccc1)N1C[C@@H]([C@H](C)CC)N(CCCC2CCCC2)C1=N was read as D3 antag -97* and D3 ag -39.
For CNCC(O)c1ccc(OC(=O)C(C)(C)C)c(OC(=O)C(C)(C)C)c1 (configuration not stated) the results were D3 antag -4, D1 agonist 3, D3 ag 40*!, D1 antag 25 and D1 potentiator -5.

Bioassay records (PubChem)
